This is a sample that favours compounds with a hit; in the whole collection about 3.2% have one here.
Tau FP inhib = inhibitors of human tau fibril formation; K18 P301L tau heparin fibrillization, Alexa594 FP, 6 h; Potency, µM (highest dose often 57.7 µM), without a hit: at the top dose activity, negative = inhibition, most hits filed as inhibitors; 0.39% of 280,000 active; P10636; further: nearly all actives have a fitted effect of over 55% in size
Target sequence (P10636 561-689 P618L limits assumed): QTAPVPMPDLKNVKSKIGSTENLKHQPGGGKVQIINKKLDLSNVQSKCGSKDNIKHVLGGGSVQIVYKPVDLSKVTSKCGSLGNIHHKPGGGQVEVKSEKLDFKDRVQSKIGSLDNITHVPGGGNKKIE
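Steps: dispense K18 P301L tau (15 uM plus 0.24 uM Alexa 594 tracer, final) in pH 7 sodium acetate; add compound; add heparin (20 uM final); incubate 6 hr, 37 C; add ThT (30 uM final); after 1 hr ambient, read FP.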
Tau ThT inhib = tau fibrillization inhibition (ThT binding). Potency, µM (titrated, usually from 57.4 µM), for the others: at the top dose activity, negative = inhibition, actives largely listed as inhibitors. recombinant tau K18 P301L, heparin-induced fibrillization, ThT fluorescence. P10636. 2.1% of 270,000 active; further: nearly all actives have a fitted effect of over 55% in size
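Aggregation was driven by heparin (20 uM final) acting on recombinant tau […] bearing P301L in 100 mM sodium acetate pH 7; fibrils were detected with Thioflavin T.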
TR SRC2 fluor cs = counter-screen for TRb-SRC2 inhibitors: fluorescence interference | TRb/SRC2 Texas Red total fluorescence interference | Potency, µM (doses to about 106 µM), inactives show at the highest dose fluorescence change, negative = quenching | 0.29% of 280,000 active | AID 1479; active means well fitted curve in either direction with a large enough effect; inconclusive means small, poorly fitted or top-dose-only effect
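Flags fluorescent or light-absorbing compounds by total fluorescence, S + 2P, at 555 nm excitation and 632 nm emission. Mixture: 20 nM Texas Red SRC2 peptide, 0.6 uM human TRb LBD, 1 uM T3, 5% DMSO; compound exposure 5 h at ambient temperature.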
Tau fluor counter = counter-screen for tau fibril formation inhibitors; tau K18 P301L Alexa594 fluorescence, heparin fibrillization; Potency, µM (top dose mostly 57.7 µM), without a hit: at the highest dose activity change, negative = decrease; 0.93% of 280,000 active; AID 1463; further: nearly all actives have a fitted effect of over 55% in size
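Human tau K18 P301L (15 uM unlabeled, 0.24 uM Alexa 594-labeled) in 100 mM sodium acetate pH 7 with 20 uM heparin, 6 hr at 37 C. ThT 30 uM added, 1 hr ambient; Alexa 594 FP and total fluorescence read at 555/632 nm.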
GoLoco inh red = RGS12 GoLoco-Gai1 interaction inhibition; 0.44% of 230,000 active; Gai1:RGS12 GoLoco peptide FP, rhodamine, 10 min; Potency, µM (titrated, usually from 61.6 µM), inactives show at the top dose activity, negative = inhibition, actives largely listed as inhibitors; active means well fitted inhibition curve with a large enough effect, not every such curve was filed as active; inactive means no such curve, though single readings can be large or run the other way; further: nearly all actives have a fitted effect of over 30% in size
TRb-SRC2 inh = disrupts binding of human TR beta to SRC2; P10828; TRbeta-SRC2 peptide binding, fluorescence polarization; receptor liganded with 1 µM T3; Potency, µM (doses to about 106 µM), without a hit: at the highest dose activity change, negative = inhibition, actives largely listed as inhibitors; 0.065% of 280,000 active; AID 1469;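 further: plate controls were bound peptide for no effect and peptide without receptor for full effect; nearly all actives have a fitted effect of over 50% in size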
Target sequence (P10828 whole entry, looked up): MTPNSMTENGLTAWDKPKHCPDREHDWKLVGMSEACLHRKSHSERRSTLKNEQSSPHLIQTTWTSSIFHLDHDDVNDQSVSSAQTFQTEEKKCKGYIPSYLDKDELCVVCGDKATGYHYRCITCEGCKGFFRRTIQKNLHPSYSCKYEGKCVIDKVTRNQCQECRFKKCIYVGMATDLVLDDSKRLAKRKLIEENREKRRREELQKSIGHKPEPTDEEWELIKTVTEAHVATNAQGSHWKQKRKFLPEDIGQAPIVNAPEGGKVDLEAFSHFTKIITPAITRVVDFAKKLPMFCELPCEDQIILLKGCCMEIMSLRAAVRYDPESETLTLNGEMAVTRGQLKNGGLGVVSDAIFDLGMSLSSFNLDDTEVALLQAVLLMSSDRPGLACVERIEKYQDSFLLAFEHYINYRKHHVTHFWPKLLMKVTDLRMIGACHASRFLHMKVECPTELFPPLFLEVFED
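Assay buffer: 20 mM Tris-HCl, 100 mM NaCl, 10% glycerol, 1 mM EDTA, 0.01% NP-40, 1 mM DTT, 1 uM T3, 5% DMSO; TRb LBD 0.6 uM, Texas Red SRC2 20 nM; FP after 5 hr.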
Active calls of the source: *; u = inconclusive; x = no result shown; ! = not active in a repeat; [ ] = remark or other dose. Unless noted, the call rests on the fitted dose curve; in most records, active means well fitted curve in the direction sought with a large enough effect; inconclusive means small, poorly fitted or top-dose-only effect, or another doubt; inactive means no such curve, though single readings can be large; an effect the other way counts as inactive or inconclusive. Unless noted, on the % scale 0 is the no-effect control and ±100 the full control effect; potency means the concentration at half of the fitted maximal effect.

SMILES | Tau FP inhib | Tau ThT inhib | TR SRC2 fluor cs | Tau fluor counter | GoLoco inh red | TRb-SRC2 inh
O=S(=O)(c1ccc(NC(=S)N/N=C/c2ccc(Oc3ccccc3)cc2)cc1)N1CCOCC1 | 1% | 4% | 3% | -10% | 2% | -3%
COc1cc(CN(C(=O)c2ccc(C)cc2)C2CCS(=O)(=O)C2)cc(OC)c1OC (stereo unspecified) | 0% | -3% | 2% | -5% | x | -2%
Nc1nc(Nc2cccc(C(F)(F)F)c2)sc1C(=O)c1ccccc1 | 5% | -9% | -4% | u | x | 8%
CCOC(=O)C1=C(CN2CCN(c3ccc(OC)cc3)CC2)NC(=O)NC1c1ccc(OC)cc1 (stereo unspecified) | 2% | -15% | 100µM*[quencher] | -14% | x | -20%
COc1ccccc1Nc1ccc([N+](=O)[O-])cc1N | 13% | 14µM* | -1% | u | 0% | -9%
Ic1ccc2c(c1)N(c1ccccc1)c1cc(Nc3ccc4nc5ccc(I)cc5[n+](-c5ccccc5)c4c3)ccc1N2 | x | x | x | x | 42%[14.2 µM] | x
C=CCn1c(=O)/c(=C2/Sc3cc(OC)ccc3N2C)s/c1=C1\C(=O)N(CC)C(=S)N1C | 19% | 10µM* | -1% | -20% | 40% | -4%
O=C(O)C1(C(=O)Nc2ccc(Cl)cc2Cl)CC1 | x | x | 0%[201 µM] | x | x | 0%[201 µM]
Cc1ccccc1C(=O)Oc1ccc(-c2csnn2)cc1 | -12% | u | 1% | -22% | 0% | 11%
Cc1nc2ncccn2c1-c1csc(Nc2ccc(N(C)C)cc2)n1 | -2% | 13µM* | -2% | u | -3% | -1%
COc1ccc(CN=C(Nc2ccccc2)SC2CC(=O)NC2=O)cc1 (stereo unspecified) | -4%[2.34 µM] | 10µM* | 10% | -63% | 10% | 3%
CCOc1ccc2c(ccc(/C=C\c3cc(C)c4cccnc4c3O)[n+]2C)c1 | x | x | x | x | 12%[14.2 µM] | x
O=c1cc(-c2ccc(Cl)cc2)[nH][nH]1 | u | u | -4% | -24% | 5% | u
COCCCNC(=O)c1c(NC(=O)c2nc(S(C)(=O)=O)ncc2Cl)sc2c1CCCC2 | -12% | 13µM* | 4% | -26% | x | -9%
CCc1cccc(NC(=O)C2CCCN2S(=O)(=O)c2ccc3nc(-c4ccccc4)[nH]c3c2)c1 (stereo unspecified) | 32µM* | 16% | -3% | 14µM*[quencher] | x | -2%
CCOC(=O)C1=C(C)N=C2c3ccccc3C(=O)C2C1c1ccc(Cl)cc1 (stereo unspecified) | 1% | u | -1% | 7.9µM*[quencher] | 27% | -1%
CN1c2ccccc2N(C)C1(C)c1cccc2ccccc12 | u | 16µM* | 8% | -28% | 4% | -1%
CC(=O)c1cccc(NC(=O)COC(=O)c2ccc(S(C)(=O)=O)c([N+](=O)[O-])c2)c1 | 3% | u | -6% | u | 5% | -1%
O=C(CNc1ccc2ccccc2c1)N/N=C/c1cc2ccccc2nc1Cl | -1% | u | -2% | 13µM*[quencher] | 4% | -5%
Cc1cc(O)c(NC(=S)NC(=O)c2ccc(-c3ccc(Cl)cc3)o2)cc1C | u | 11µM* | -27% | 7.9µM*[quencher] | -3% | 27%
Cc1cc(C2=NNC(=Nc3ccccc3)SC2)c(C)n1C | -4% | u | -1% | -22% | -9% | 5%
COc1cccc(Nc2nc(-c3sc(NC(=O)c4ccco4)nc3C)cs2)c1 | u | 10µM* | 3% | u | 49% | 10%
Cc1c(O)ccc(-c2[nH]ncc2-c2nc3ccccc3s2)c1O | -3% | -18% | -1% | u | -9% | -1%
CC(C)CC(CSc1ccc(Br)cc1)N1CCN(CC(C)C)CCC1=O (stereo unspecified) | x | x | -4% | x | x | 6%
Cc1nc(Nc2ccc(C(=O)O)cc2)nc(Nc2ccc(C(=O)O)cc2)c1[N+](=O)[O-] | 0% | u | -7% | -8% | -6% | -5%
SMILES | Tau FP inhib | Tau ThT inhib | TR SRC2 fluor cs | Tau fluor counter | GoLoco inh red | TRb-SRC2 inh
Cc1cccc(NS(=O)(=O)c2cc(NC(=O)CC(=O)c3ccc([N+](=O)[O-])cc3)ccc2C)c1 | -6% | u | -4% | 7.9µM*[quencher] | 18% | -8%
C=CCN1C(=O)CS/C1=C(\C#N)S(=O)(=O)c1ccc(C)cc1 | -2% | -21% | 40µM*[fluorescent] | -15% | 185% | u
COc1ccccc1C(=O)Nc1nnc(SCC(=O)Nc2ccc3c(c2)oc2ccccc23)s1 | -1% | u | -16% | -20% | 9% | 19%
NC(CSS(=O)(=O)O)=NCCC12CC3CC(CC(O)(C3)C1)C2 | u | 3.5µM* | -1% | -12% | -17% | -24%
COc1cc(/C=N/NC(=O)c2cc(-c3ccccc3)sc2N)cc(OC)c1OC | u | x | -8% | 13µM*[quencher] | 9% | 4%
CC(/C=C/C=C/c1ccccc1)=N\NC(=O)c1cccnc1 | -1% | u | -3% | -6% | 11% | -4%
COc1cccc(Cn2c(=O)c(-c3ccc(Cl)cc3)nc3cncnc32)c1 | x | x | x | x | 21% | x
CCN1C(=O)[C@H]2[C@H]3[C@H](O)[C@H](O)C/C(=N/O[C@@H]4O[C@H](COC(C)=O)[C@@H](OC(C)=O)[C@H](OC(C)=O)[C@H]4OC(C)=O)[C@@H]3CC[C@@H]2C1=O | 1%[11.6 µM] | -3%[11.5 µM] | -3%[11.2 µM] | 3%[11.6 µM] | x | 0%[11.2 µM]
CC(C)=C[C@H]1[C@@H](C(=O)Oc2ccccc2C(C)C)C1(C)C | x | x | x | x | 2%[14.2 µM] | x
COc1ccc(-c2cccc(C3C4C=CCCC4(C)C(=O)N3Cc3ccccc3)c2)cc1 (stereo unspecified) | x | x | -2% | x | x | -6%
COc1ccc(NC(=O)Nc2ccc3c(c2)N(C)C(=O)CS3)cc1Cl | u | u | 0% | 6.3µM*[quencher] | 12% | 3%
CC(C)(C)c1cc(=O)n(-c2ccccc2)[nH]1 | u | 40µM* | -3% | -21% | -16% | -4%
O=C(Nc1ccc(N2CCCCC2)c(Cl)c1)c1ccc(N2CCOCC2)c([N+](=O)[O-])c1 | u | u | -4%[53 µM] | u | 8% | -15%[53 µM]
CNc1ccc(Br)cc(C(=O)/C=C/c2ccc3c(c2)OCO3)c1=O | u | 13µM* | -9% | u | 69% | 8%
CCCN1C(=O)/C(=C/c2nc3ccccc3c(=O)[nH]2)c2ccccc21 | 7% | u | 1% | -2% | 4% | 1%
CCOC(=O)C1CCCN(c2ccc(NC(=O)c3snc4c(=O)[nH]cnc34)cc2)C1 (stereo unspecified) | 12% | 2.8µM* | 1% | -27% | 45% | -11%
COc1ccc(-c2cc(=O)[nH]c(=O)[nH]2)cc1 | 1% | -1% | -7% | 2% | -6% | -3%

Bioassay records deposited in PubChem BioAssay by National Center for Advancing Translational Sciences (NCATS).
